Source: the supplement of paper PMC11001985

These targets were tested with C#CCNC(=O)CCSSCCC(=O)NCCc1ccc(C=O)c(C=O)c1 (assay: lysine labeling ratio R10:1 (500 µM / 50 µM probe), SILAC-ABPP in living cells; higher = lower intrinsic lysine reactivity toward the probe, active = 2 or less). Details: HeLa; probe concentrations 500 vs 50 µM.
Procedure, shortened: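 Each lysine carries an R value: the filtered median of MS1 peptide ratios of high probe to low probe, with the median then taken over forward and reverse replicates. These came from living SILAC light and heavy HeLa cells in PBS at room temperature labelled with an alkyne-tagged, disulfide-linked lysine probe at 500 µM or 50 µM, in forward and reverse swaps. The lysates were mixed, clicked to biotin-azide, trypsin-digested, captured on neutravidin, released by DTT, alkylated and run by LC-MS/MS on a TIMS-TOF Pro. The highest value allowed is 20.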

UniProt Q16363, sequence (Q16363 whole entry): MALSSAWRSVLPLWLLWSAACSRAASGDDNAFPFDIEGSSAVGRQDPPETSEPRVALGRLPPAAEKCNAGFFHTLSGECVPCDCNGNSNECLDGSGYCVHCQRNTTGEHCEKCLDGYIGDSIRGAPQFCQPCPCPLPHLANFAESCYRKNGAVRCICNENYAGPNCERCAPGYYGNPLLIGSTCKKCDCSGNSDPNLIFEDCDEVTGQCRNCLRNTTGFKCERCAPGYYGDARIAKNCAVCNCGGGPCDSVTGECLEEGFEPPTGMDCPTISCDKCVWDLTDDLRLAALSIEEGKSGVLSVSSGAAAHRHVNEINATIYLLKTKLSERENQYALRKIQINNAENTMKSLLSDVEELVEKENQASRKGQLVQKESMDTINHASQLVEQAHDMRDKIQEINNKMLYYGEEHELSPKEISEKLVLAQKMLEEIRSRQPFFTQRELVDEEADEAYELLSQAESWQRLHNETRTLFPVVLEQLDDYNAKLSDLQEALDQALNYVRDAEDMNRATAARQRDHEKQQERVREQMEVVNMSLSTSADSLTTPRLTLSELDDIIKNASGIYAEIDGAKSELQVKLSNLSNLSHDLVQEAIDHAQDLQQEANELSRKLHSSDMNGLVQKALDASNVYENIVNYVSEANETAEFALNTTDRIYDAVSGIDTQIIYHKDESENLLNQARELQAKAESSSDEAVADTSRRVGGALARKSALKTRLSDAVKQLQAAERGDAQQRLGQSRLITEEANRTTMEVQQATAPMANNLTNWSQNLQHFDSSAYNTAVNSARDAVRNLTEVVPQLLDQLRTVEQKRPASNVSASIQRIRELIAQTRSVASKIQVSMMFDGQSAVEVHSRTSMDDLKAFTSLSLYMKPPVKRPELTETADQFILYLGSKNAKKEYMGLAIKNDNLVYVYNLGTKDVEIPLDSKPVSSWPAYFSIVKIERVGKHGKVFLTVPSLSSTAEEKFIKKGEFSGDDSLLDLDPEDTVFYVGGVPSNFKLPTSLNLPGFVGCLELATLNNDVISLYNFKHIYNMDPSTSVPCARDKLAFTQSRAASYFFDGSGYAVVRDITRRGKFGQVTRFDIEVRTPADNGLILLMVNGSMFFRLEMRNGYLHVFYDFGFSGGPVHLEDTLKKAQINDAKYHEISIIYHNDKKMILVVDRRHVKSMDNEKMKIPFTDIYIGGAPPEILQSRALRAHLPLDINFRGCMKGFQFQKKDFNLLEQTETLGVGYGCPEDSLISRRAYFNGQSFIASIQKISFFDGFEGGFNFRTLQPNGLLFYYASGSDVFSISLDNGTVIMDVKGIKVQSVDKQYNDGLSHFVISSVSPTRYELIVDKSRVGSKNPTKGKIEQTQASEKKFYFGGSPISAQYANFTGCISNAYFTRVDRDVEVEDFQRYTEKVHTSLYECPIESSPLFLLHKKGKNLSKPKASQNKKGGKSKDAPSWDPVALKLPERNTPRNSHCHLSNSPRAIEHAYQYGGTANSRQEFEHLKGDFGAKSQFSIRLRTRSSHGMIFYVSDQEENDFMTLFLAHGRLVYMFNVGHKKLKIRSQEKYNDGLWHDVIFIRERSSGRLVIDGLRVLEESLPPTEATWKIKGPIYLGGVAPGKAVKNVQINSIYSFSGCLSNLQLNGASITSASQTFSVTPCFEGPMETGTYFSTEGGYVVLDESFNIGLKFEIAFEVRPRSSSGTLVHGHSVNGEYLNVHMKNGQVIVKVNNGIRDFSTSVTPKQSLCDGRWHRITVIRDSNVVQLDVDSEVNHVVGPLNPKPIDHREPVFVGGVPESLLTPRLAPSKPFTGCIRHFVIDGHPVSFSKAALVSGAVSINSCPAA
UniProt P40227, sequence (P40227 whole entry): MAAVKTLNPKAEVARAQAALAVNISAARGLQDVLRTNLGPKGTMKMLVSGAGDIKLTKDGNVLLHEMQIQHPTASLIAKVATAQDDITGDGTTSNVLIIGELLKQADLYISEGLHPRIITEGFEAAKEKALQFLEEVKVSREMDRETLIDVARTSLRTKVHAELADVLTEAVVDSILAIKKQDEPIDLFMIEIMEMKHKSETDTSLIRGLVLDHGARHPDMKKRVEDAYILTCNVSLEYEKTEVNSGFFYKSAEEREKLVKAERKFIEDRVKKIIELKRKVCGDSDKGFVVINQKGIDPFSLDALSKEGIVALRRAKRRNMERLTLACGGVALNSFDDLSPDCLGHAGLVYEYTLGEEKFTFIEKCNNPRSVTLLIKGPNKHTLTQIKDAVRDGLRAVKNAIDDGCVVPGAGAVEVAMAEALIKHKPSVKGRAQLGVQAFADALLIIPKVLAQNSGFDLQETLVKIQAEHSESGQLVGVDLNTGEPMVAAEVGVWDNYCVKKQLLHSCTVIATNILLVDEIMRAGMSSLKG
UniProt Q9UP38, sequence (Q9UP38 whole entry, looked up): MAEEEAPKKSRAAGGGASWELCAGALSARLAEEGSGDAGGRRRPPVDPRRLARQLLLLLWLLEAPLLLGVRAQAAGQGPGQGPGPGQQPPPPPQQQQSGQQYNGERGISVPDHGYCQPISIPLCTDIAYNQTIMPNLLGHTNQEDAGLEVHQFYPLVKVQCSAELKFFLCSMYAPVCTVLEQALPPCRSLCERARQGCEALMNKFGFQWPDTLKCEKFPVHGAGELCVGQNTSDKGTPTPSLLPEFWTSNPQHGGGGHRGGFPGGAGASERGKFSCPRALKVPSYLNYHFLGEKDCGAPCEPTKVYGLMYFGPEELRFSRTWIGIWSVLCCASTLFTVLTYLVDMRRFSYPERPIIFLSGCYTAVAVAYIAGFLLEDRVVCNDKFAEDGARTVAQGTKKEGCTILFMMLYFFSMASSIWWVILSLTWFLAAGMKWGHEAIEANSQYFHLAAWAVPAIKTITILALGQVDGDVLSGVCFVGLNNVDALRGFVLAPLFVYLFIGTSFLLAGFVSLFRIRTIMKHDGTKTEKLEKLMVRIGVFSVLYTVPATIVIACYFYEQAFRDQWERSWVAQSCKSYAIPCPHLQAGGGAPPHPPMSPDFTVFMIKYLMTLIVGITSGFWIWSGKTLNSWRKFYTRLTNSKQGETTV
UniProt P55060, sequence (P55060 whole entry): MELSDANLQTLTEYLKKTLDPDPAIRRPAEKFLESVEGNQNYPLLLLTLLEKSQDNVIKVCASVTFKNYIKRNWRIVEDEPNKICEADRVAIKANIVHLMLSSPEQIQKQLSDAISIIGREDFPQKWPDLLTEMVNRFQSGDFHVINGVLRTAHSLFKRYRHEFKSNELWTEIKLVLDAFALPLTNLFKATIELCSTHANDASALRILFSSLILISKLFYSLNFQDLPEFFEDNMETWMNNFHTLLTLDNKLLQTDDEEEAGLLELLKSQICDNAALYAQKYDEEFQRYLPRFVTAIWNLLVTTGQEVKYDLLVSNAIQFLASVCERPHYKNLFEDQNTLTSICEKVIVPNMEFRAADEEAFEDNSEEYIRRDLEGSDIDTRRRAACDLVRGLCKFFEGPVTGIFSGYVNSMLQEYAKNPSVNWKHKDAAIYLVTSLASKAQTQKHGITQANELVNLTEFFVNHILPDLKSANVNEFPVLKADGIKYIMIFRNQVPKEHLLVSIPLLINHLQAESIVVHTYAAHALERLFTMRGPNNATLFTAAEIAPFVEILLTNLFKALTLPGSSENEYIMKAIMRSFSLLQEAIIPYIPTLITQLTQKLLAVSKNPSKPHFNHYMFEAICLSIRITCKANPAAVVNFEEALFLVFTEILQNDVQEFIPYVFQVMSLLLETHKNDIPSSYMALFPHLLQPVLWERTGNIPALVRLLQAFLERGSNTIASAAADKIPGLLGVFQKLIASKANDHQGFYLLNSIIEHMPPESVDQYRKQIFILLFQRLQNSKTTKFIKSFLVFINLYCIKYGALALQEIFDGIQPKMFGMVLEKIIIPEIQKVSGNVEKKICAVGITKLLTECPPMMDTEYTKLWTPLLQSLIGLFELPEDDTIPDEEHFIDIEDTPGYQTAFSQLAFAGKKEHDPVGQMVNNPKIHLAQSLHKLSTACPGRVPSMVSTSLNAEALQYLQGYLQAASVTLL
UniProt P52272, sequence (P52272 whole entry): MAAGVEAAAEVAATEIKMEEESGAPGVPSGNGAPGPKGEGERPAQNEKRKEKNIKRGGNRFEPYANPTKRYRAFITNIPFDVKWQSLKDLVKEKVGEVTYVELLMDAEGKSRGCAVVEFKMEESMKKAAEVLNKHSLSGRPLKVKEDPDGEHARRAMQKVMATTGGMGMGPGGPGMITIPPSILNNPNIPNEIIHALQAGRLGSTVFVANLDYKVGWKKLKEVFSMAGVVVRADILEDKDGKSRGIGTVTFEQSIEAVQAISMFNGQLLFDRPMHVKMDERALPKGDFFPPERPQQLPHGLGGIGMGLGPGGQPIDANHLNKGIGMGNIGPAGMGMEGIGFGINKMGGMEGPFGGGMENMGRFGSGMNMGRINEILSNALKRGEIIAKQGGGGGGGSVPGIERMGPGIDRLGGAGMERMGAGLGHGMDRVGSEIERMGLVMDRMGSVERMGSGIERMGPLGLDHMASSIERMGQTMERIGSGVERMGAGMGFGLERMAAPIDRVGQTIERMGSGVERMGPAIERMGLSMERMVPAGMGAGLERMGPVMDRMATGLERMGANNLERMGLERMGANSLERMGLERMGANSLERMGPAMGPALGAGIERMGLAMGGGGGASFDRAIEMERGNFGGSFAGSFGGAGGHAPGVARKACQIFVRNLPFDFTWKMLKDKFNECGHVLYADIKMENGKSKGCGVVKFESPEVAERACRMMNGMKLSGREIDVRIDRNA
UniProt Q06830, sequence (Q06830 whole entry): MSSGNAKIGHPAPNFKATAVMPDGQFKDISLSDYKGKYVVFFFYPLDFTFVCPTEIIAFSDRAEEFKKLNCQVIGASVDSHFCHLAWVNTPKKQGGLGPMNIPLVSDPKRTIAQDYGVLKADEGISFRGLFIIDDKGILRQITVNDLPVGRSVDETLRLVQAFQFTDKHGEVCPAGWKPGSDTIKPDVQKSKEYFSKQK
UniProt P05387, sequence (P05387 whole entry): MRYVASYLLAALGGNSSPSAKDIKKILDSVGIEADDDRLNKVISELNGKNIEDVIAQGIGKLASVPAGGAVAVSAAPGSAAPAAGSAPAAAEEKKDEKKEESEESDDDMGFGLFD

Lysine labeling ratio R10:1, inactive:
UniProt P46781 (lysine site: K11) 4.03, F11R (lysine site: K78) (UniProt Q9Y624) 3.33, GPI (lysine site: K447) (UniProt P06744) 2.73, PLXNA2 (lysine site: K820) (UniProt O75051) 5.38, HSPD1 (lysine site: K364) (UniProt P10809) 2.45, FZD1 (lysine site: K273) (UniProt Q9UP38) 4.28, TUFM (lysine site: K91) (UniProt P49411) 2.38, ITGA3 (lysine site: K638) (UniProt P26006) 5.04, RPLP2 (lysine site: K25) (UniProt P05387) 2.1, HNRNPM (lysine site: K651) (UniProt P52272) 2.28, IGF2R (lysine site: K393) (UniProt P11717) 3.23, CCT2 (lysine site: K230) (UniProt P78371) 3.3, FASN (lysine site: K436) (UniProt P49327) 5.67, GPC1 (lysine site: K338) (UniProt P35052) 7.36, PPIB (lysine site: K116) (UniProt P23284) 6.61, PRDX1 (lysine site: K93) (UniProt Q06830) 4.52, CELSR2 (lysine site: K1846) (UniProt Q9HCU4) 3.09, CD109 (lysine site: K471) (UniProt Q6YHK3) 2.01, RPS5 (lysine site: K63) (UniProt P46782) 3.35, UniProt Q16363 (lysine site: K1330) 2.83, MCAM (lysine site: K134) (UniProt P43121) 3.83, P4HB (lysine site: K81) (UniProt P07237) 6.39, UniProt Q15149 (lysine site: K932) 6.51, CCT3 (lysine site: K203) (UniProt P49368) 4.58, SURF4 (lysine site: K139) (UniProt O15260) 3.69, SERBP1 (lysine site: K68) (UniProt Q8NC51) 5.36, UniProt Q16363 (lysine site: K518) 2.09

Lysine labeling ratio R10:1, active:
FN1 (lysine site: K2030) (UniProt P02751) 0.807, UniProt P05187 (lysine site: K84) 1.24, STS (lysine site: K368) (UniProt P08842) 1.48, UniProt P49591 (lysine site: K12) 0.947, SEMA3C (lysine site: K106) (UniProt Q99985) 0.653, UniProt Q99500 (lysine site: K27) 1.9, EZR (lysine site: K162) (UniProt P15311) 0.7, PA2G4 (lysine site: K288) (UniProt Q9UQ80) 0.997, CSE1L (lysine site: K17) (UniProt P55060) 1.76, DSG2 (lysine site: K362) (UniProt Q14126) 1.02, CCT6A (lysine site: K251) (UniProt P40227) 1.04, IGSF8 (lysine site: K194) (UniProt Q969P0) 1, UniProt P60866 (lysine site: K34) 0.547
